# Hit rate of the full screen: of about 370,000 compounds, about 4,100 (1.1%) were called active. This is one part of a sample in which actives are shown more often than they occur. Values without a mark were called inactive.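 Rule for the calls: active = inhibition above the mean over all tested compounds plus 3 SD (cut at about 3.6% in these data); inactive = the rest.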
# Assay: DAX1 (NR0B1) inhibitors on StAR promoter, primary screen, cell-based, luminescence, SF-1 (NR5A1), full-length DAX-1 (AID 652010);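 note: 0% = DAX-1 cells with DMSO and 100% = cells lacking DAX-1 with DMSO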
# Conditions: HEK293T StAR-luciferase reporter, SF-1/DAX-1 repression relief; at 6.8 µM; stronger effect = higher value
row,Compound,inhibition
1,Cc1ccccc1C(=O)N[C@H](C(=O)N1CCC[C@H]1C(=O)NCc1ccccc1)C(C)C,0.49%
2,O=C(/C=C/c1ccccc1)Nc1nnc(SCC(=O)c2ccc3ccccc3c2)s1,0.17%
3,COC(=O)C1=C(C)N(Cc2ccccc2C(F)(F)F)C(=NCc2ccc(OC)cc2)NC1c1cccc(C(F)(F)F)c1 (stereo not drawn),-2.23%
4,COc1ccc(-c2csc(-c3cccs3)n2)cc1OC,7.97% (active)
5,Nn1c(SCC(=O)Nc2cccc3ccccc23)nnc1-c1cc(-c2ccc(F)cc2)n[nH]1,-0.54%
6,O=C(O)CC(Cc1ccccc1)C(=O)Nc1ccc([N+](=O)[O-])cc1 (stereo not drawn),-0.05%
7,CCOC(=O)c1cn[nH]c1NC(=S)Nc1ccccc1,4.39% (active)
8,O=C(N[C@H](C(=O)N1CCC[C@H]1C(=O)NCCc1ccccc1Cl)c1ccccc1)c1ccccc1,-0.28%
9,COc1ccc(CNC(=O)CSc2n[nH]c(N)n2)cc1OC,-0.05%
10,CCCc1cc(C(=O)Nc2ccc(Cl)cn2)cs1,16.1% (active)
11,CCOC(=O)C1=C(C)NC2=C(C(=O)CC(C)(C)C2)C1c1ccc2c(c1)OCO2 (stereo not drawn),-0.98%
12,CSc1ccc(C=Nn2c(-c3ccc(F)cc3)n[nH]c2=S)cc1,-1.55%
13,Cn1c(SCC(=O)NC2CCCCC2)nnc1-c1cc2ccccc2o1,-0.14%
14,CCC(CC)c1nnc(NC(=O)C2=COCCO2)s1,1.13%
15,COc1ccc(C(=O)NCCSc2ccccc2C)cc1,2.33%
16,O=S(=O)(c1cccs1)N1CCCc2nc(-c3ccc(Br)cc3)ccc21,0.56%
17,Cc1ccc(/C=C2\CCn3c2nc2cc(C(=O)O)ccc2c3=O)c(C)c1,-0.46%
18,C[C@H](C(=O)N(C)c1ccccc1)[C@@H](O)c1ccc2ccccc2c1,0.19%
19,CCN(CC(=O)Nc1c(F)cccc1F)C(=O)c1ccc(-c2ccccc2)cc1,0.8%
20,Cc1cc(C(=O)NN=C/C=C/c2ccco2)n[nH]1,0.49%
21,O=C(NC1CCCCN(Cc2cccc(C(F)(F)F)c2)C1=O)c1ccccc1I (stereo not drawn),-0.84%
22,O=C(C1CCN(S(=O)(=O)c2ccccc2)CC1)N1CCN(C2CCCCC2)CC1,0.23%

row,Compound,inhibition
1,COc1ccc(Cn2ccc3ccc(-c4ccc5ccn(Cc6ccccc6C)c5c4)cc32)cc1,-0.33%
2,O=C(O)C1C2C=CC(O2)C1C(=O)Nc1ccccn1 (stereo not drawn),0.46%
3,O=C(O)c1ccccc1-c1ccccc1C(=O)Nc1ccccc1Br,2.05%
4,COC(=O)[C@]12C[C@H](CC(=O)NCC34CC5CC(CC(C5)C3)C4)C(=O)N(Cc3ccc(Cl)cc3Cl)C1=C[C@H](COCc1ccccc1)O[C@@H]2C,-0.93%
5,Cc1ccc(NNC(=O)C2CCC2)cc1C,0.22%
6,COc1ccc(CN2CCCC(C(=O)c3ccc(Cl)cc3)C2)cc1Cn1cncn1 (stereo not drawn),0.63%
7,O=C(Nc1ncccc1O)c1ccc(C(=O)c2ccccc2)cc1,69.9% (active)
8,CN1CCN(CCNC(=O)Nc2ccccc2[N+](=O)[O-])CC1,-0.08%
9,COC(=O)c1ccc(CSc2nnc(NC(C)C)s2)cc1,-0.08%
10,CC(=O)c1ccc(NC(=O)c2sc3nc4n(c(=O)c3c2C)CCCCC4)cc1,4% (active)
11,Cc1ccsc1C(=O)NC1CCCCC1C (stereo not drawn),-0.66%
12,CC(C)(C)OC(=O)NCCc1ccccc1/C=C/S(=O)(=O)NCc1ccc(F)cc1,-2.47%
13,COc1ccccc1Cc1c(-c2ccc(Cl)cc2)nc2ccc(Cl)cn12,2.6%
14,COc1ccccc1-c1nnc(NC(=O)c2ccc3ncsc3c2)o1,0.87%
15,CCOc1ccc(NS(=O)(=O)c2ccc(C(=O)NCC(c3ccccc3OC)N3CCCC3)cc2)cc1 (stereo not drawn),1.1%
16,O=C(COc1ccc(Cl)cc1)N1CCN(S(=O)(=O)c2ccc(Cl)cc2)CC1,-0.62%
17,Cc1c(C=O)n(C)n(-c2ccccc2)c1=O,0.3%
18,COc1ccc(C(=O)NCC[N+](C)(C)C)cc1,4.67% (active)
19,O=C(c1cnn(-c2ccc(Cl)cc2)c1)c1ccccc1O,6.14% (active)
20,c1csc(-c2nnc(SCc3nc4ccccc4[nH]3)o2)c1,-0.62%
21,COC(=O)c1ccc2nc(-c3ccccc3)c(Cc3ccc(OC)cc3C)n2c1,3.05%
22,CCC1CCc2c(sc(NC(C)=O)c2C#N)C1 (stereo not drawn),-0.35%

row,Compound,inhibition
1,CC(=NNC(N)=O)c1ccc(Cl)c(-n2cccc2)c1,-0.18%
2,O=C(Nc1cccc(F)c1)[C@@H]1CCCN1,-0.32%
3,CC1CN/C(=C\C(=O)c2ccc(Br)cc2)C(=O)N1 (stereo not drawn),4.26% (active)
4,Cc1ccc(Nc2c(F)c(F)c(F)c(F)c2C(=O)O)c(C)c1,0.38%
5,O=C(c1cccc(C(F)(F)F)c1)N1CC[C@H]2[C@H](CCCN2Cc2cc(F)cc(F)c2)C1,0.13%
6,COc1cccc(N(C)C(=O)[C@@H](C)[C@@H](O)c2ccc3ccccc3c2)c1,-0.75%
7,O=C(NCCc1cccc(F)c1)C1CCCN(c2nc3ccccc3s2)C1 (stereo not drawn),0.01%
8,Clc1ccc(-c2cc(C3CCNCC3)[nH]n2)c(Cl)c1,-0.17%
9,CCOC(=O)c1cccc(NC(=O)CN(C)S(=O)(=O)c2ccc(-c3cocn3)s2)c1,-0.38%
10,O=C(CCSc1ccccc1)N1CCN(c2ccccc2F)CC1,3.74% (active)
11,CC(CCN1CCC(C(O)(c2ccccc2)c2ccccc2)CC1)Oc1ccc(C(F)(F)F)cc1 (stereo not drawn),-0.91%
12,CC(=O)NC(c1cccc(F)c1)c1nc(-c2cccc(F)c2)cs1 (stereo not drawn),-0.34%
13,O=C(CN1CCCc2ccccc21)NCc1ccc(F)cc1,-0.22%
14,COc1ccc(-c2ccc(CN3C(CC(C)C)C(=O)N(Cc4cn(CC5CCCCC5)nn4)CCS3(=O)=O)cc2)cn1 (stereo not drawn),3.92% (active)
15,CCc1ccc(Oc2coc3cc(O)ccc3c2=O)cc1,0.76%
16,O=C(Nc1ccn(Cc2ccccc2)n1)c1cccc(F)c1,4.43% (active)
17,Cc1ccc(S(=O)(=O)N2CCN(C(=O)COC(=O)CNC(=O)c3ccc(C(C)(C)C)cc3)CC2)c(C)c1,-0.26%
18,C#CCN1CC(C)/C(=N/O)CC1C (stereo not drawn),0.13%
19,COc1ccccc1CN(C)C(=O)c1cc2ccccc2o1,-0.34%
20,Cc1c(C(=O)Nc2ccccn2)oc2ccc(Br)cc12,8.27% (active)
21,COC(=O)[C@]12C[C@H](CC(=O)NCc3cccs3)C(=O)N(CCc3ccc(OC)c(OC)c3)C1=C[C@H](C(C)C)O[C@@H]2C1CC1,0.43%
22,COCCCNC(=O)C[C@H]1C[C@@]2(C(=O)OC)C(=C[C@H](C(C)(C)C)O[C@@H]2C)N(Cc2ccc(Cl)cc2Cl)C1=O,-0.02%

row,Compound,inhibition
1,O=C(Nc1ccc2ccccc2c1[N+](=O)[O-])c1ccccc1,5% (active)
2,Cc1ccc(S(=O)(=O)N(NC2=NS(=O)(=O)c3ccccc32)C(=O)c2ccccc2)cc1,0.29%
3,CCCCCCc1cc2cc(-c3nnc(-c4cccc(OC)c4)o3)c(=O)oc2cc1O,1.42%
4,C=CCN(C)CC#Cc1ccccc1,1.58%
5,Cc1ccc(-n2c(SCC(=O)Nc3ccc(S(=O)(=O)Nc4nccs4)cc3)nnc2-c2ccccn2)cc1,0.28%
6,CSc1ccccc1NC(=O)c1cc(C2CC2)on1,3.85% (active)
7,Cn1nc(C(C)(C)C)c(NC(=O)c2sccc2Cl)c1C(C)(C)C,-0.4%
8,CCCCOCCCNC(=O)C[C@H]1C[C@@]2(C(=O)OC)C(=C[C@H](COCc3ccccc3)O[C@@H]2C)N(Cc2cccc3ccccc23)C1=O,-0.91%
9,CCOC(=O)c1cccnc1NC(=O)c1ccncc1,0.42%
10,C=CCn1c(SCC(=O)NCCCO)nc2sc3c(c2c1=O)CCC3,0.03%
11,O=C(NCc1ccccc1Cl)C1CCCN1S(=O)(=O)c1ccc(F)cc1 (stereo not drawn),-0.27%
12,CCOc1ccc(NC(=O)N(CCC(C)C)C(C)c2ccco2)cc1 (stereo not drawn),-0.03%
13,O=C(CSc1nnc2ccccn12)c1ccccc1,4.08% (active)
14,COc1ccc(-c2cc(-c3nnc(SCc4ccc([N+](=O)[O-])cc4)n3N)[nH]n2)cc1,-1.87%
15,CC(=O)N1C[C@@H](CO)[C@@H](N(C)C(=O)C(C)(C)C)C[C@H]1c1ccccc1Br,0.98%
16,CCOC(=O)CNC(=O)CSc1ncccc1-c1nc2ccccc2[nH]1,0.2%
17,C=CCN1C(=O)[C@H](CC(=O)NCCCN2CCCC2=O)[C@@]2(C(=O)OCC)CCCC=C12,0.2%
18,COc1ccc(C(=O)COC(=O)c2nn(C)c(=O)c3ccccc23)c(OC)c1,1.33%
19,Cc1cccc(NC(=O)/C=C/c2ccc3c(c2)OCO3)n1,5.26% (active)
20,Cc1cc(NS(=O)(=O)c2ccc(NC(=O)CSc3nnc(-c4ccc(C(C)(C)C)cc4)n3Cc3ccco3)cc2)nc(C)n1,0.36%
21,CC[C@]12c3[nH]c4cc(CCC(=O)N(C)C)ccc4c3CCN1C(=O)[C@@H](CC(=O)NCCCN(C)C)C[C@@H]2C(=O)N1CCN(C(=O)c2ccco2)CC1,3.91% (active)
22,Cc1ccc(C(=O)Nc2nnc(C3=COCCO3)o2)cc1C,1.49%

# Source: PubChem BioAssay AID652010 (The Scripps Research Institute Molecular Screening Center, 2013)
